In the supplement of paper PMC6555819:

Key:
Test in all cases: PBM binding z-score (relative to random genomic background probes); higher = stronger binding; sequences stand for … in GC…GCGATTGACAGCGTAGAATGAAGG
[1] = tested on: PPARg:RXRa DBDmut IVT, anti-RXR (DBD mutation: RXRa K156A/R161A, NR concentration 270 nM, RXRa partner concentration 90 nM)
In short: (§1)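 Binding z-scores take random background probes as their reference. They come from custom Agilent 4×180K protein-binding microarrays incubated 1 h with ligand-free nuclear receptor dimers, with antibodies against each partner (one per run) detecting binding. Scanned fluorescence was regression-normalized.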

[2] = tested on: PPARg:RXRa IVT, anti-PPARg (NR concentration 270 nM, RXRa partner concentration 90 nM)
In short: as §1

[3] = tested on: PPARg DBDmut:RXRa IVT, anti-PPARg (DBD mutation: PPARg1 K132A/R137A, NR concentration 270 nM, RXRa partner concentration 90 nM)
In short: as §1

[4] = tested on: PPARg DBDmut IVT, anti-PPARg (DBD mutation: PPARg1 K132A/R137A, NR concentration 270 nM)
In short: as §1

[5] = tested on: PPARg homodimer (NR concentration 180 nM)
In short: as §1

[6] = tested on: PXR:RXRa (NR concentration 270 nM, RXRa partner concentration 90 nM)
In short: as §1

[7] = tested on: PXR homodimer (NR concentration 270 nM)
In short: as §1

[8] = tested on: RARa:RXR (NR concentration 270 nM, RXRa partner concentration 90 nM)
In short: as §1

[9] = tested on: RARa homodimer (NR concentration 270 nM)
In short: as §1

[10] = tested on: RARb:RXRa (NR concentration 270 nM, RXRa partner concentration 90 nM)
In short: as §1

[11] = tested on: RARb homodimer (NR concentration 270 nM)
In short: as §1

[12] = tested on: RARg:RXRa (NR concentration 270 nM, RXRa partner concentration 90 nM)
In short: as §1

[13] = tested on: RARg homodimer (NR concentration 270 nM)
In short: as §1

[14] = tested on: RXRa DBDmut IVT, anti-RXR (DBD mutation: RXRa K156A/R161A, NR concentration 90 nM)
In short: as §1

[15] = tested on: RXRa homodimer (NR concentration 180 nM)
In short: as §1

[16] = tested on: THRa:RXRa (NR concentration 90 nM, RXRa partner concentration 90 nM)
In short: as §1

[17] = tested on: THRa homodimer (NR concentration 90 nM)
In short: as §1

[18] = tested on: VDR:RXRa (NR concentration 270 nM, RXRa partner concentration 90 nM)
In short: as §1

[19] = tested on: VDR homodimer (NR concentration 270 nM)
In short: as §1

Sequence | PBM binding z-score [1] | PBM binding z-score [2] | PBM binding z-score [3] | PBM binding z-score [4] | PBM binding z-score [5] | PBM binding z-score [6] | PBM binding z-score [7] | PBM binding z-score [8] | PBM binding z-score [9] | PBM binding z-score [10] | PBM binding z-score [11] | PBM binding z-score [12] | PBM binding z-score [13] | PBM binding z-score [14] | PBM binding z-score [15] | PBM binding z-score [16] | PBM binding z-score [17] | PBM binding z-score [18] | PBM binding z-score [19]
ATATGTAGGTTACATCCGGGTCTTTCAGGCTATG | 7.37 | 7.42 | 1.99 | 3.12 | 1.13 | 0.703 | 0.192 | 0.794 | 0.548 | 1.21 | 1.01 | 1.09 | 1.02 | 0.936 | 0.924 | 1.62 | 0.947 | 1.06 | 0.214
AGAATGAGGTTACACGTAGATCAGGGAAGAAAGT | 4.19 | 3.53 | 1.09 | 0.468 | 1.27 | 1.36 | -0.00272 | 1.84 | 0.499 | 2.07 | 1.16 | 2.34 | 1.89 | 1.23 | 2.3 | 2.75 | 1.12 | 1.67 | 0.772
GCTGCTCGGTCAACTGATGGTCAGCTAAAGCTCG | 0.634 | -0.00578 | -0.981 | -0.237 | -0.156 | -0.105 | -0.492 | 0.225 | -0.934 | 2.87 | 2.15 | 2.42 | 3.21 | -0.121 | -0.0356 | 0.0227 | -0.551 |  | -0.439
CAAACTAGGTCAAAGGTCAGAGTCGAGCCAACCA | 8.97 | 9.43 | 6.85 | 6.78 | 5.97 | 6.67 | 1.28 | 8.46 | 3.04 | 5.44 | 5.01 | 8.13 | 6.87 | 2.57 | 9.54 | 4.59 | 1.56 | 5.78 | 2.39
ATATGTAGGTCATCGGGTCATTCAGTTTGCGCAT | 8.44 | 8.83 | 6.46 | 6.66 | 5.23 | 5.5 | 8.57 | 6.32 | 2.05 | 4.65 | 4.63 | 6.21 | 5.6 | 2.92 | 6.72 | 4.16 | 3 |  | 5.1
ATATGTAGGTTAAGGGTCATGCAGGTTGGTTCGC | 7.69 | 7.88 | 4.88 | 2.56 | 5.05 | 5.37 | 2.16 | 6.47 | 2.37 | 3.73 | 3.89 | 5.07 | 3.84 | 1.76 | 6.52 | 3.5 | 1.93 | 5.46 | 3.81
CCTACTGGGCCAAGCTCATTGATCAGTCAAAGCA | 4.44 | 2.91 | -0.901 | -1.44 | -0.727 | -0.626 | -0.809 | -0.399 | -1.2 | -0.112 | -0.235 | -0.314 | -0.109 | -0.384 | -0.732 | -0.704 | -0.701 |  | -0.851
CAAACTAGGTCAAAGGTCAAAGACGAGCCAACCA | 8.8 | 9.63 | 6.19 | 7.03 | 8.08 | 7.17 | 1.87 | 9.19 | 4.59 | 5.96 | 5.19 | 9.13 | 7.66 | 2.8 | 10.6 | 4.79 | 1.57 |  | 3.33
ACTAGGAGGACAAAGGTCAGAGCTACGCCAGTGA | 2.03 | 4.63 | 0.268 | -0.394 | 4.52 | 3.9 | 0.46 | 5.08 | 2.86 | 4.54 | 4.5 | 6.01 | 5.64 | 0.898 | 5.85 | 3.37 | 0.874 | 3.45 | 0.936
CAAACTAGGTCACGAAAGGTCAAATTCGAATGAC | 8.4 | 9.14 | 3.89 | 2.38 | 4.71 | 7.07 | 2.34 | 7.31 | 2.58 | 6 | 5.85 | 7.7 | 8.41 | 2.5 | 8.21 | 5.14 | 2.56 |  | 3.46
CCGACTTGGGCAAAGGTTACCATACTCAGTACGA | 0.755 | 2.56 | -0.26 | -0.659 | 0.915 | 1.45 | 0.0117 | 2.35 | -0.0307 | 1.92 | 1.87 | 2.04 | 1.01 | 0.535 | 2.45 | 1.39 | -0.0972 |  | 0.0256
ACTTGGAGGACAAAGGTCAGAGCTACGCCAGTGA | 2.6 | 5.22 | 1.39 | 1.18 | 4.64 | 4.33 | 0.449 | 5.83 | 2.6 | 4.72 | 4.32 | 6.26 | 5.66 | 1.71 | 5.24 | 3.55 | 0.496 |  | 1.62
CTAACTAGGTCAAGGTCAAAGTCGGTTTGTGCCA | 8.82 | 8.88 | 2.1 | 2.34 | 2.99 | 5.04 | 1.89 | 4.65 | 0.786 | 5 | 5.03 | 5.89 | 6.45 | 3.03 | 5.12 | 4.19 | 3.77 |  | 3.88
AGTCAAAGTTCATCAAGGTAACGTAAGATATGCT | 0.277 | 3.34 | 1.59 | 1.26 | 3.05 | 5.4 | 9.31 | 4.3 | 2.24 | 4.9 | 3.86 | 5.57 | 5.96 | 4.57 | 4.81 | 3.8 | 1.23 | 5.55 | 4.97
ATCTCTAGGTAAATGTTCAGTGAATCCCGAGGAT | 2.02 | 1.64 | 1.6 | 0.892 | 0.258 | -0.0966 | 0.236 | 0.0149 | 0.709 | 0.211 | -0.29 | 0.459 | 0.485 | -0.155 | 0.162 | 0.097 | 0.171 | -0.0606 | -0.0904
TCTAGCAGGCCATAGGGTCACTCAAGAGGTACGG | 1.23 | 1.69 | -1.22 | -0.48 | 0.644 | 2.43 | -0.246 | 3.69 | 0.229 | 2.75 | 3.27 | 3.6 | 2.95 | 0.333 | 3.87 | 3.25 | 1.93 | 2.62 | 1.64
CCTACTGGGCCACGAAAGGTGATTGATTCAGTGA | 5.14 | 5.37 | -0.117 | -0.709 | 0.352 | 0.0244 | -0.433 | 0.698 | -0.285 | 0.929 | 1.02 | 0.589 | 0.505 | -0.663 | 0.207 | 1.41 | -0.377 |  | -0.289
CCTACTGGGGCAAAGGTCATTGATTCCAATGCTC | 6.11 | 7.2 | 0.312 | -0.624 | 2.42 | 5.6 | 0.979 | 6.37 | 0.341 | 4.66 | 4.6 | 6.11 | 4.61 | 0.782 | 6.93 | 3.66 | 0.71 | 4.96 | 1.92
CGGACTGGGGCAAAGGTTACCATACTCAGTACGA | 6.11 | 6.8 | 0.377 | 0.924 | 1.68 | 2.76 | -0.252 | 3.88 | 0.372 | 2.42 | 2.31 | 3.75 | 1.9 | 0.0322 | 3.79 | 2.1 | 0.079 |  | 0.18
CGTCCAAGCTCAGCAGGTCAGTGAAAGCGACGTG | -0.243 | -0.249 | -0.634 | -0.872 | -0.131 | 0.0588 | -0.688 | 0.234 | -0.706 | 1.45 | 1.73 | 0.644 | 1.1 | -0.071 | 0.158 | 0.642 | -0.345 |  | -0.808
GATTCAGGGTCAGCTAGAGGCCAGAGTATGGAAA | 1.78 | 3.04 | 0.184 | -0.207 | 2.1 | 3.77 | 0.432 | 4.59 | 0.68 | 4.5 | 3.87 | 7 | 5.09 | 1.93 | 4.72 | 3.52 | 1.01 |  | 0.938
AGTCAAAGTTCAGGACGAGATAACGTAAAGCACG | -0.425 | 1.35 | 0.702 | 0.865 | 1.35 | 1.99 | 0.795 | 1.85 | 1.11 | 4.1 | 2.69 | 3.84 | 4.59 | 2.82 | 2.8 | 1.76 | 0.431 |  | 1.95
ATCGAAAGGTCGTGAGGTGAGTACACAGAAAGGC | 0.432 | 2.33 | 1.04 | 0.897 | 2.45 | 3.57 | 0.557 | 4.33 | 0.76 | 3.91 | 3.12 | 4.77 | 4.06 | 1.6 | 5.77 | 3.39 | 1.68 |  | 1.92
TCTCGGAGGACACGAAAGGTCTGAGCTCGACATC | 1.62 | -0.101 | -0.378 | -0.264 | 0.204 | -0.0379 | -0.678 | 0.227 | -0.321 | 1.7 | 1.21 | 0.667 | 1.47 | 0.831 | 0.137 | 1.53 | 0.392 |  | -0.266
GCTATTAGGTGAAAGGGCAACCGAATGATTCTCG | 6.66 | 6.05 | 0.769 | 0.0827 | 1.6 | 1.48 | 0.0465 | 2.47 | 0.772 | 2.48 | 2.47 | 2.34 | 1.75 | 0.924 | 2.35 | 2.04 | 0.498 |  | 0.381
CCTACTGGGCCATTAAGAGGTCATTGATCATATG | 4.25 | 4.13 | 0.259 | 0.0479 | 2.02 | 4.48 | 1.79 | 4.14 | 0.836 | 2.94 | 3.96 | 3.93 | 2.81 | 1.02 | 3.74 | 3.23 | 1.49 |  | 2.79
CCTAGTTGGTCAAGGTCACGCACGCTATAGGTAC | 2.54 | 3.78 | 0.403 | 0.558 | 3.73 | 4.64 | 2.27 | 4.99 | 2.21 | 4.31 | 4.81 | 5.21 | 5.57 | 1.94 | 5.65 | 4.06 | 4.48 |  | 3.96
GGTACGAGGGCAAAGTTGATAGCATCTGTCGACG | 2.41 | 3.4 | 0.0227 | -1.04 | 1.2 | 0.895 | 0.0381 | 1.42 | -0.085 | 2.33 | 1.13 | 2.05 | 1.83 | 2.49 | 1.7 | 1.33 | -0.0946 |  | 1.48
